“And” between values parts separate entries of the source, which are not always exact repeats. Equal values may be shown once. The panel holds about 79,000 compounds, 15% with a hit somewhere; the sample as a whole holds those more often. Unmarked numbers belong to inactive results. The source made the active and inactive calls. Cut-off read from the data, not from the text of the source: active = growth inhibition above about 70%; inactive = the rest.
experiment: NCI Yeast Anticancer Drug Screen. Data for the sgs1 mgt1 strain (AID 161);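 note: 0% = growth of cultures given vehicle only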; settings: S. cerevisiae sgs1 mgt1 strain, at 5.0 µM (retest, dose inferred, filed as 0.5), active compounds read high
In short: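 Yeast cells carrying a defined DNA-repair defect were exposed to test compounds. Growth inhibition was measured relative to vehicle-treated controls.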

| Structure (SMILES) | growth inhibition |
| --- | --- |
| CC(=O)OC(OC(C)=O)c1ccc2ccc3cccc4ccc1c2c34 | -16% |
| CCCCC(O)CCCC | -5% |
| Nc1ccc(O)c2ccccc12 | 7% |
| O=C1CCC(Cc2ccc(C(F)(F)F)cc2)C(=O)N1 (centres undefined) | 2% |
| CCCCCCCC[N+](C)(C)Cc1ccc(C[N+](C)(C)CCCCCCCC)cc1 | 3% |
| CC(C)(N)COB(c1ccccc1)c1ccccc1 | -1% |
| CCCCC(Oc1cc(C(C)(C)C)c(O)c(C(C)(C)C)c1)C(=O)O (centres undefined) | 35% |
| CCCCCCCCN(CCCCCCCC)Cc1ccc(Br)cc1 | 99% (active) |
| CCc1cc2c(c3c1C(=O)CC3)C(C)(C)CCC2 | 1% |
| FC(F)(F)c1ccc(Cl)c(NC(=S)SC2CCCCC2)c1 | 7% |
| NC(N)=Nc1ccc(Cc2ccc(N=C(N)N)cc2)cc1 | 2% |
| Nc1ccc(-c2cccc(-c3ccccc3)c2)cc1 | -11% |
| COc1cc(CSc2ccc(O)cc2)cc(OC)c1OC | -24% |
| CC(C)N(CC(=O)c1ccc2cc(Cl)c3ccccc3c2c1)C(C)C | 79% (active) |
| Cc1c(N2CCCC2)cc2c(c1NC(=O)c1ccccc1Cl)C(C)(C)CC2(C)C | 20% |
| CNc1ccc([N+](=O)[O-])cc1 | -1% |
| CC(C)(C)OC(=O)c1ccc(NCC2=C(Br)C(=O)C=CC2=O)cc1 | 15% |
| CCN(CC)CCNc1ccc(C)c2oc3ccc(O)cc3c(=O)c12 | -1% |
| CCS(=O)(=O)c1ccc(NC(=O)OC2CCCCCCC2)cc1 | 11% |
| CC[N+](C)(CC)CCC[n+]1c(-c2ccccc2)c2cc(N)ccc2c2ccc(N)cc21 | -2% |
| Cn1nc2c(c(Cl)c1=O)Nc1ccccc1O2 | -20% |
| COC(=O)CSc1nc2[nH]c(SC)c(C(N)=O)c2c(=O)n1-c1ccccc1 | 3% |
| O=S(=O)(Nc1ccc(Cl)cc1)c1ccccc1 | 1% |
| COc1ccc(C(=O)Nc2ccc(Cl)cc2)cc1 | 0% |
| C=CCOC(=O)CCC(=O)N(CC)CC | -6% |
| CCCCOC(=O)c1cnc[nH]c1=O | 0% |
| CCCCOC(=O)c1ccc(O)c(OC)c1 | 0% |

same assay, conditions: S. cerevisiae sgs1 mgt1 strain, at 50.0 µM (retest, dose inferred, filed as 5.0), active compounds read high

| Structure (SMILES) | growth inhibition |
| --- | --- |
| CC(=O)OC(OC(C)=O)c1ccc2ccc3cccc4ccc1c2c34 | 84% (active) |
| CCCCC(O)CCCC | 9% |
| Nc1ccc(O)c2ccccc12 | 63% |
| O=C1CCC(Cc2ccc(C(F)(F)F)cc2)C(=O)N1 (centres undefined) | 92% (active) |
| CCCCCCCC[N+](C)(C)Cc1ccc(C[N+](C)(C)CCCCCCCC)cc1 | 34% |
| CC(C)(N)COB(c1ccccc1)c1ccccc1 | 99% (active) |
| CCCCC(Oc1cc(C(C)(C)C)c(O)c(C(C)(C)C)c1)C(=O)O (centres undefined) | 97% (active) |
| CCCCCCCCN(CCCCCCCC)Cc1ccc(Br)cc1 | 99% (active) |
| CCc1cc2c(c3c1C(=O)CC3)C(C)(C)CCC2 | 97% (active) |
| FC(F)(F)c1ccc(Cl)c(NC(=S)SC2CCCCC2)c1 | 99% (active) |
| NC(N)=Nc1ccc(Cc2ccc(N=C(N)N)cc2)cc1 | 0% |
| Nc1ccc(-c2cccc(-c3ccccc3)c2)cc1 | 97% (active) |
| COc1cc(CSc2ccc(O)cc2)cc(OC)c1OC | 29% |
| CC(C)N(CC(=O)c1ccc2cc(Cl)c3ccccc3c2c1)C(C)C | 98% (active) |
| Cc1c(N2CCCC2)cc2c(c1NC(=O)c1ccccc1Cl)C(C)(C)CC2(C)C | 85% (active) |
| CNc1ccc([N+](=O)[O-])cc1 | 11% |
| CC(C)(C)OC(=O)c1ccc(NCC2=C(Br)C(=O)C=CC2=O)cc1 | 97% (active) |
| CCN(CC)CCNc1ccc(C)c2oc3ccc(O)cc3c(=O)c12 | 29% |
| CCS(=O)(=O)c1ccc(NC(=O)OC2CCCCCCC2)cc1 | 74% (active) |
| CC[N+](C)(CC)CCC[n+]1c(-c2ccccc2)c2cc(N)ccc2c2ccc(N)cc21 | 33% |
| Cn1nc2c(c(Cl)c1=O)Nc1ccccc1O2 | -19% |
| COC(=O)CSc1nc2[nH]c(SC)c(C(N)=O)c2c(=O)n1-c1ccccc1 | -7% |
| O=S(=O)(Nc1ccc(Cl)cc1)c1ccccc1 | 80% (active) |
| COc1ccc(C(=O)Nc2ccc(Cl)cc2)cc1 | 0% |
| C=CCOC(=O)CCC(=O)N(CC)CC | -11% |
| CCCCOC(=O)c1cnc[nH]c1=O | 8% |
| CCCCOC(=O)c1ccc(O)c(OC)c1 | 6% |

same assay, conditions: S. cerevisiae sgs1 mgt1 strain, at 50.0 µM, active compounds read high

| Structure (SMILES) | growth inhibition |
| --- | --- |
| CC(=O)OC(OC(C)=O)c1ccc2ccc3cccc4ccc1c2c34 | 61% |
| OCC(O)C(O)C(O)C(O)CNCC(O)C(O)C(O)C(O)CO (centres undefined) | 12.8% and 14.3% and -2.5% |
| NCC(=O)NC(CO)C(=O)O (centres undefined) | -12.2% and -2.65% and -3.75% |
| CCCCC(O)CCCC | 15.8% |
| Nc1ccc(O)c2ccccc12 | 68.3% |
| O=C1CCC(Cc2ccc(C(F)(F)F)cc2)C(=O)N1 (centres undefined) | 95.8% (active) |
| CCCCCCCC[N+](C)(C)Cc1ccc(C[N+](C)(C)CCCCCCCC)cc1 | 1.05% |
| CC(C)(N)COB(c1ccccc1)c1ccccc1 | 99.8% (active) |
| CCCCC(Oc1cc(C(C)(C)C)c(O)c(C(C)(C)C)c1)C(=O)O (centres undefined) | 99.5% (active) |
| CCCCCCCCN(CCCCCCCC)Cc1ccc(Br)cc1 | 99.5% (active) |
| CCc1cc2c(c3c1C(=O)CC3)C(C)(C)CCC2 | 6.4% |
| FC(F)(F)c1ccc(Cl)c(NC(=S)SC2CCCCC2)c1 | 99.3% (active) |
| NC(N)=Nc1ccc(Cc2ccc(N=C(N)N)cc2)cc1 | -17.9% |
| Nc1ccc(S(=O)(=O)O)c2ccccc12 | -10.4% and -28.8% and 7.35% |
| Nc1ccc(-c2cccc(-c3ccccc3)c2)cc1 | 96.2% (active) |
| COc1cc(CSc2ccc(O)cc2)cc(OC)c1OC | 84.9% (active) |
| CC(C)N(CC(=O)c1ccc2cc(Cl)c3ccccc3c2c1)C(C)C | 98.8% (active) |
| Cc1c(N2CCCC2)cc2c(c1NC(=O)c1ccccc1Cl)C(C)(C)CC2(C)C | 73.2% (active) |

| Structure (SMILES) | growth inhibition |
| --- | --- |
| CNc1ccc([N+](=O)[O-])cc1 | -5.2% |
| CC(C)(C)OC(=O)c1ccc(NCC2=C(Br)C(=O)C=CC2=O)cc1 | 83.4% (active) |
| CCN(CC)CCNc1ccc(C)c2oc3ccc(O)cc3c(=O)c12 | 81.5% (active) |
| CSc1ccccc1C(=O)O | -10.4% and -1.2% and 31.2% |
| CCS(=O)(=O)c1ccc(NC(=O)OC2CCCCCCC2)cc1 | 65.5% |
| OC(c1ccccc1)C(O)c1ccccc1 (centres undefined) | 4.4% and 1.85% and 11.1% |
| Cc1ccc(S(=O)(=O)OCC(O)C(O)COS(=O)(=O)c2ccc(C)cc2)cc1 (centres undefined) | 25.3% and -27.6% and -5.9% |
| CC[N+](C)(CC)CCC[n+]1c(-c2ccccc2)c2cc(N)ccc2c2ccc(N)cc21 | 68.9% |
| Cn1nc2c(c(Cl)c1=O)Nc1ccccc1O2 | -24.8% |
| COC(=O)CSc1nc2[nH]c(SC)c(C(N)=O)c2c(=O)n1-c1ccccc1 | 7.25% |
| O=S(=O)(Nc1ccc(Cl)cc1)c1ccccc1 | 47.7% |
| COc1ccc(C(=O)Nc2ccc(Cl)cc2)cc1 | 5.85% |
| CC(=O)OC1COC(SC(=N)N)C(OC(C)=O)C1OC(C)=O (centres undefined) | 27.9% and 22.1% and 24.4% |
| C=CCOC(=O)CCC(=O)N(CC)CC | -25.1% |
| CCCCOC(=O)c1cnc[nH]c1=O | 8.15% |
| COC1OC2COC(c3ccccc3)OC2C(O)C1O (centres undefined) | -3.35% and 7.95% and 0.55% |
| CCCCOC(=O)c1ccc(O)c(OC)c1 | 5.25% |
